This passage reports inhibition (viability loss, TRAIL sensitization) results from PubChem BioAssay AID624354 (Sanford-Burnham Center for Chemical Genomics, 2012).

Screen size: about 360,000 compounds; about 3,800 (1.1%) were called active. The entries come from a sample that favours actives as a whole. Values without a mark were called inactive.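 The calls were made as follows: active = compounds causing at least 50% loss of cell viability in the single-dose screen, relative to plate controls; inactive = the rest.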

The test can be described thus: viability loss with TRAIL in NB7+C8 cells, primary screen, TRAIL sensitizer project, cell-based, ATPlite luminescence (AID 624354). Conditions: at 10 µM, hits give high values. For orientation: Cellular ATP, detected with luciferase, serves as a proxy for viable cell number.
`CC(C)(C)CC(=O)Nc1nc(C(N)Cc2ccc(C(F)(F)F)cc2)cs1` (stereo not drawn): the inhibition (viability loss, TRAIL sensitization) was -0.292%.

In the case of `CCCCN(CC)C(=O)CN(C)S(=O)(=O)c1cccc2nsnc12`, the inhibition (viability loss, TRAIL sensitization) was 4.95%.

With `CCn1cc(C(=O)NCC(=O)NC(C)(C)CO)c(=O)c2cc3c(cc21)OCO3`, the inhibition (viability loss, TRAIL sensitization) was -16.5%.

For the compound `Cc1ccc(-c2cc(C(=O)NCc3cn(C)nc3C)c3cc(Br)ccc3n2)cc1`, the inhibition (viability loss, TRAIL sensitization) is 12.3%.

Take `O=C(C(=O)N1CCC(c2ccccc2)CC1)c1ccccc1`: the inhibition (viability loss, TRAIL sensitization) is -9.02%.

Turning to `Cc1ccc(-c2ccnc3[nH]n(-c4ccccc4)c(=O)c23)cc1`, the inhibition (viability loss, TRAIL sensitization) is -11.3%.

`CC(C)=NN1C(=O)c2ccccc2NC1(C)C`: the inhibition (viability loss, TRAIL sensitization) was 0.317%.

With `CC(C)CNC(=S)NC(=O)c1ccc(Cl)cc1`, the inhibition (viability loss, TRAIL sensitization) was -9.78%.

As for `Cn1c(-c2ccc(C(=O)c3ccccc3)s2)nc2ccccc21`, the inhibition (viability loss, TRAIL sensitization) is 66.6% (active).

`O=C(NCC(O)c1nc2ccccc2[nH]1)c1ccc(Br)cc1` (stereo not drawn): the inhibition (viability loss, TRAIL sensitization) is -0.934%.

In the case of `CCC(=O)Nc1nnc(S(=O)(=O)N2CCCc3ccccc32)s1`, the inhibition (viability loss, TRAIL sensitization) is 18.7%.

Take `COc1ccc(-n2nnnc2-c2nc3ccccc3s2)cc1`: the inhibition (viability loss, TRAIL sensitization) is 64.4% (active).

For `Cc1cc(Br)cn2c(Cc3ccccc3C(F)(F)F)c(-c3ccc(Cl)cc3)nc12`, the inhibition (viability loss, TRAIL sensitization) is 22.1%.

On to `Cc1oc2c(c1C(=O)N1CCOCC1)C(=O)c1ccccc1C2=O`, for which the inhibition (viability loss, TRAIL sensitization) was 88.8% (active).

Consider `CNCC(O)c1ccc(O)c(O)c1` (stereo not drawn), for which the inhibition (viability loss, TRAIL sensitization) was -0.467%.

Regarding `O=[N+]([O-])c1ccc(C=Nc2ccc(Cl)cc2Cl)s1`, the inhibition (viability loss, TRAIL sensitization) was 53.8% (active).

`O=C(N/N=C/c1cc([N+](=O)[O-])ccc1O)/C(=C\c1cccs1)NC(=O)c1ccccc1`: the inhibition (viability loss, TRAIL sensitization) is 41.5%.

In the case of `O=C(CNC(=O)c1cc(=O)[nH]c2ccccc12)Nc1ccc(F)c(F)c1`, the inhibition (viability loss, TRAIL sensitization) was -6.89%.

As for `Nc1ccccc1-c1nc2ccncc2[nH]1`, the inhibition (viability loss, TRAIL sensitization) was 12.6%.

Regarding `COc1ccc(CC(N)c2csc(NC(=O)NC(c3ccccc3)c3ccccc3)n2)cc1` (stereo not drawn), the inhibition (viability loss, TRAIL sensitization) was 44.6%.

For `CCCCN(C(=O)C1=NN(c2cc(C)ccc2C)C(=O)CC1)c1c(N)n(CCC)c(=O)[nH]c1=O`, the inhibition (viability loss, TRAIL sensitization) was -7.09%.

In the case of `CCN1CCCC1CNC(=O)Cn1cnc2ccc(S(=O)(=O)N3CCC(C)CC3)cc2c1=O` (stereo not drawn), the inhibition (viability loss, TRAIL sensitization) is 3.92%.

For the compound `FC(F)(F)Oc1ccc(-c2cn3cccnc3n2)cc1`, the inhibition (viability loss, TRAIL sensitization) is 34.5%.

For `O=c1c(-c2ccccc2Cl)c[nH]n1-c1ccccc1`, the inhibition (viability loss, TRAIL sensitization) is 1.07%.

As for `Cc1ccc(S(=O)(=O)NC[C@H]2O[C@@H](n3cnc4c(N)ncnc43)[C@H](O)[C@@H]2O)s1`, the inhibition (viability loss, TRAIL sensitization) was -2.79%.

As for `COc1cccc(NC(=O)COC(=O)c2ccc3ccccc3n2)c1`, the inhibition (viability loss, TRAIL sensitization) is -11.3%.

For the compound `CCOc1cc(N2CCOCC2)c(OCC)cc1NC(=O)C1=NN(c2cccc(C)c2)C(=O)CC1`, the inhibition (viability loss, TRAIL sensitization) is 3.1%.

Take `C[C@H]1NS(=O)(=O)c2cc(Cl)ccc2O[C@@H]1c1ccccc1`: the inhibition (viability loss, TRAIL sensitization) was 11.6%.

As for `COc1ccccc1C(=O)NCCC(=O)N(C)Cc1cccnc1`, the inhibition (viability loss, TRAIL sensitization) was 10.4%.

Take `C[C@H]1[C@H]2c3nc4ccccc4n3C[C@H]1ON2C1CCCCC1`: the inhibition (viability loss, TRAIL sensitization) is -6.24%.

For `Cn1c(-c2ccco2)nc2cc3ccccc3cc21`, the inhibition (viability loss, TRAIL sensitization) was 89.4% (active).

For `CCCCC(=O)Nc1cc(C)c2c(=O)oc3ccccc3c2n1`, the inhibition (viability loss, TRAIL sensitization) was 58.6% (active).

As for `CC1C(=O)N(Cc2ccccc2)c2ccccc2N1C(=O)c1ccccc1` (stereo not drawn), the inhibition (viability loss, TRAIL sensitization) was -0.863%.
